Assay results reported in PubChem BioAssay (NCATS).
“And” between values parts separate entries of the source, which are not always exact repeats. Equal values may be shown once. Records with an inconclusive call do not appear. The source made the active and inactive calls. Unless noted, calls come from the whole dose curve; as a rule, active = well fitted curve in the direction sought with a large enough effect; inconclusive = small, poorly fitted or top-dose-only effect, or another doubt; inactive = no such curve, though single readings can be large; an effect the other way counts as inactive or inconclusive. Numbered stars: 1 amine (or outer) side, 2 acyl side, 3 side chain; on linkers, the order of the positions; unused ones are H or OH. Bridge positions count the residues as written; N and C are the ends. Square brackets hold non-standard residues; d marks the D form. Peptide text beside a SMILES is read from it. I, II: the chains in the order shown. Actinocin(9to1) = Cc1c2oc3c(C)ccc(C(=O)[*:1])c3nc-2c(C(=O)[*:2])c(N)c1=O; NMeV = CN[C@H](C(=O)O)C(C)C; Sar = CNCC(=O)O

How the values were obtained:
[1] = qHTS for Inhibitors of the Functional Ribonucleoprotein Complex (vRNP) of Lassa (LASV) Arenavirus: LASV Primary Screen - GLuc reporter signal (AID 1347082; calls by dose curve; tested in HEK293 reporter line; note: series mostly up to about 57 µM; nearly all actives have a fitted effect of over 60% in size)
[2] = qHTS for Inhibitors of the Functional Ribonucleoprotein Complex (vRNP) of Lassa (LASV) Arenavirus: Viability assay - alamar blue signal for LASV Primary Screen (AID 1347083; calls by dose curve; tested in HEK293 reporter line; note: nearly all actives have a fitted effect of over 80% in size; note: potency is the fitted concentration of half-maximal effect)
[3] = qHTS for Inhibitors of the Functional Ribonucleoprotein Complex (vRNP) of Lymphocytic Choriomeningitis Arenaviruses (LCMV): Viability assay - alamar blue signal for LCMV Primary Screen (AID 1347085; calls by dose curve; tested in HEK293 reporter line; note: nearly all actives have a fitted effect of over 80% in size; note: potency is the fitted concentration of half-maximal effect)
[4] = biological target: Nucleoprotein (Lymphocytic choriomeningitis virus (strain Armstrong)) (UniProt P09992); test: qHTS for Inhibitors of the Functional Ribonucleoprotein Complex (vRNP) of Lymphocytic Choriomeningitis Arenaviruses (LCMV): LCMV Primary Screen - GLuc reporter signal (AID 1347086; calls by dose curve; note: series mostly up to about 57 µM; nearly all actives have a fitted effect of over 70% in size)
[5] = qHTS of pediatric cancer cell lines to identify multiple opportunities for drug repurposing: Primary screen for TC32 cells (AID 1347089); note: nearly all actives have a fitted effect of over 60% in size
Summary of the method: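 Luminescent ATP read-out (CellTiter-Glo) of metabolically active TC32 cells after 48 h exposure. Concentration-response curves came from 11-point (MIPE, 0.78 nM–46 µM) or 8-point (NPC, 0.59 nM–46 µM) primary titrations; follow-up used 11 points.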

[6] = qHTS of pediatric cancer cell lines to identify multiple opportunities for drug repurposing: Primary screen for DAOY cells (AID 1347090); note: series mostly up to about 46 µM; nearly all actives have a fitted effect of over 55% in size
Summary of the method: (§1)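 Eight- or eleven-point concentration series, 48 h treatment at 37 degrees C in growth media; readout CellTiter-Glo luminescence. Potency and efficacy were taken from the concentration-response curves.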

[7] = qHTS of pediatric cancer cell lines to identify multiple opportunities for drug repurposing: Primary screen for SJ-GBM2 cells (AID 1347091)
Summary of the method: as §1

[8] = qHTS of pediatric cancer cell lines to identify multiple opportunities for drug repurposing: Primary screen for A673 cells (AID 1347092); note: nearly all actives have a fitted effect of over 45% in size
Summary of the method: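 Cell viability of A673 measured by CellTiter-Glo ATP luminescence after 48 hours compound exposure. Dilution series spanned 0.78 nM to 46 µM (MIPE, 11-point) or 0.59 nM to 46 µM (NPC, 8-point); bortezomib 2.3 uM positive control.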

[9] = qHTS of pediatric cancer cell lines to identify multiple opportunities for drug repurposing: Primary screen for SK-N-MC cells (AID 1347093); note: series mostly up to about 46 µM
Summary of the method: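 Metabolically active cells were quantified by ATP-dependent luminescence (CellTiter-Glo, 15 min at room temperature) following 48 h treatment. Cells had been plated at 500-1,000 per well and settled for 5 h beforehand.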

[10] = qHTS of pediatric cancer cell lines to identify multiple opportunities for drug repurposing: Primary screen for BT-37 cells (AID 1347094); note: series mostly up to about 57 µM
Summary of the method: (§2)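 ATP-based luminescence (CellTiter-Glo) quantifies viability after a 48-hour exposure. Compounds are dosed across 8 or 11 final concentrations; DMSO and 2.3 µM bortezomib serve as controls.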

[11] = qHTS of pediatric cancer cell lines to identify multiple opportunities for drug repurposing: Primary screen for NB-EBc1 cells (AID 1347095)
Summary of the method: as §2

[12] = qHTS of pediatric cancer cell lines to identify multiple opportunities for drug repurposing: Primary screen for U-2 OS cells (AID 1347096); note: nearly all actives have a fitted effect of over 50% in size
Summary of the method: (§3)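 Cells (500-1,000/well) in growth media were settled 5 h at 37 degrees C, then given compounds for 48 h. Viability was read as CellTiter-Glo luminescence. Primary runs used MIPE at 11 points (0.78 nM-46 µM) and NPC at 8 points (0.59 nM-46 µM); follow-ups used 11 points.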

[13] = qHTS of pediatric cancer cell lines to identify multiple opportunities for drug repurposing: Primary screen for Saos-2 cells (AID 1347097); note: nearly all actives have a fitted effect of over 40% in size
Summary of the method: as §2

[14] = qHTS of pediatric cancer cell lines to identify multiple opportunities for drug repurposing: Primary screen for SK-N-SH cells (AID 1347098);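 note: DMSO served as neutral control and bortezomib at 2.3 µM as positive control; nearly all actives have a fitted effect of over 65% in size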
Summary of the method: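 Cells (500-1,000/well) rested 5 h, then received compounds for 48 h; metabolically active cells were measured by CellTiter-Glo luminescence. Final concentrations spanned up to 46 µM (MIPE, 11-point) or 0.59 nM-46 µM (NPC, 8-point) in primary screens, 11-point in follow-ups.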

[15] = qHTS of pediatric cancer cell lines to identify multiple opportunities for drug repurposing: Primary screen for LAN-5 cells (AID 1347100)
Summary of the method: as §3

[16] = qHTS of pediatric cancer cell lines to identify multiple opportunities for drug repurposing: Primary screen for NB1643 cells (AID 1347099); note: nearly all actives have a fitted effect of over 50% in size
Summary of the method: as §2

Measured: Potency

Chain of Nucleoprotein (Lymphocytic choriomeningitis virus (strain Armstrong)) (P09992 whole entry, looked up): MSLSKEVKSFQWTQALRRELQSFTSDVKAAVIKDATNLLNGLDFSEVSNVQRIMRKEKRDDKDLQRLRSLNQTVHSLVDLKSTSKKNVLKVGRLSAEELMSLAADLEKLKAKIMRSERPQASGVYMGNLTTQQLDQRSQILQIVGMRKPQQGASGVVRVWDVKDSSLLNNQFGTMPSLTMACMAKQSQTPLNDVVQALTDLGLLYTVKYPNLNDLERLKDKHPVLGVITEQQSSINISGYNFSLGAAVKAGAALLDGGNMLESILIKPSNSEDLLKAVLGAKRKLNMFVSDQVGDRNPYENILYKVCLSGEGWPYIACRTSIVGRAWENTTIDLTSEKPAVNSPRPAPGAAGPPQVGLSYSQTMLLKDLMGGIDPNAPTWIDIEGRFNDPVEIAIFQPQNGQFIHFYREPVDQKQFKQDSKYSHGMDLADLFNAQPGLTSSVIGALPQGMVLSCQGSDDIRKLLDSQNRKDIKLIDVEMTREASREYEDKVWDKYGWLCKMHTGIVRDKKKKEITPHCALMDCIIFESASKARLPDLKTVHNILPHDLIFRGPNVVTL

CN1CCN(C(=O)O[C@H]2c3nccnc3C(=O)N2c2ccc(Cl)cn2)CC1
not listed: [16]
inactive: all other assays above

COC(=O)CCc1ccc(OCC(O)CNC(C)C)cc1 (centres undefined)
inactive: [1] | [2] | [3] | [4]

Fc1ccc([C@@H]2CCNC[C@H]2COc2ccc3c(c2)OCO3)cc1
inactive: [1] | [2] | [3] | [4]

N[C@@H](Cc1cc(I)c(Oc2cc(I)c(O)c(I)c2)c(I)c1)C(=O)O
inactive: [1] | [2] | [3] | [4]

C[n+]1ccccc1/C=N/O
inactive: [1] | [2] | [3] | [4]

CC(C)(C)NCC(O)c1cc(Cl)c(N)c(Cl)c1 (centres undefined)
not listed: [16]
inactive: all other assays above

CN(C)c1cc(NC(=O)CNC(C)(C)C)c(O)c2c1C[C@@H]1C[C@H]3[C@H](N(C)C)C(=O)C(C(N)=O)=C(O)[C@@]3(O)C(=O)C1=C2O
inactive: [1] | [2] | [3] | [4]

C[C@H]1c2cccc(O)c2C(O)=C2C(=O)[C@]3(O)C(O)=C(C(N)=O)C(=O)[C@@H](N(C)C)[C@@H]3[C@@H](O)[C@@H]21
inactive: [1] | [2] | [3] | [4]

CC[C@@]1(c2ccccc2)NC(=O)N(C)C1=O
inactive: [1] | [2] | [3] | [4]

CC(C)Nc1cccnc1N1CCN(C(=O)c2cc3cc(NS(C)(=O)=O)ccc3[nH]2)CC1
inactive: [1] | [2] | [3] | [4]

Cc1c2oc3c(C)ccc(C(=O)N[C@@H]4C(=O)N[C@H](C(C)C)C(=O)N5CCC[C@H]5C(=O)N(C)CC(=O)N(C)[C@@H](C(C)C)C(=O)O[C@@H]4C)c3nc-2c(C(=O)N[C@@H]2C(=O)N[C@H](C(C)C)C(=O)N3CCC[C@H]3C(=O)N(C)CC(=O)N(C)[C@@H](C(C)C)C(=O)O[C@@H]2C)c(N)c1=O (I: T[dV]P[Sar][NMeV] / II: T[dV]P[Sar][NMeV]; ester I:1-I:C, II:1-II:C; linker I:N-II:N via Actinocin(9to1))
inactive: [1] | [2] | [3] | [4]

CC1=C(C(=O)O)N2C(=O)[C@@H](NC(=O)[C@H](N)c3ccc(O)cc3)[C@H]2SC1
inactive: [1] | [2] | [3] | [4]

CC(C)(C)C(=O)OCOP(=O)(COCCn1cnc2c(N)ncnc21)OCOC(=O)C(C)(C)C
inactive: [1] | [2] | [3] | [4]

NS(=O)(=O)c1cc2c(cc1Cl)NC=NS2(=O)=O
inactive: [1] | [2] | [3] | [4]

COc1cc2c(cc1OC)[C@@H]1CC(=O)[C@@H](CC(C)C)CN1CC2
inactive: [1] | [2] | [3] | [4]

CC(C)[N+](C)(CCOC(=O)C1c2ccccc2Oc2ccccc21)C(C)C
inactive: [1] | [2] | [3] | [4]

COc1ccc([C@@H]2Sc3ccccc3N(CCN(C)C)C(=O)[C@@H]2OC(C)=O)cc1
inactive: [1] | [2] | [3] | [4]

CO[C@H]1C=CO[C@@]2(C)Oc3c(C)c(O)c4c(O)c(c(/C=N/N5CCN(C)CC5)c(O)c4c3C2=O)NC(=O)/C(C)=C\C=C[C@H](C)[C@H](O)[C@@H](C)[C@@H](O)[C@@H](C)[C@H](OC(C)=O)[C@@H]1C
inactive: [1] | [2] | [3] | [4]

O=NN(CCCl)C(=O)NCCCl
inactive: [1] | [2] | [3] | [4]

Cc1nccn1CC1CCc2c(c3ccccc3n2C)C1=O (centres undefined)
inactive: [1] | [2] | [3] | [4]

CC1NCCOC1c1ccccc1 (centres undefined)
inactive: all assays above

C[C@]12CC[C@H]3[C@@H](CCC4=CC(=O)CC[C@@H]43)[C@@H]1CC[C@@H]2OC(=O)CCc1ccccc1
not listed: [13]
inactive: all other assays above

NP(N)(=O)NC(=O)c1ccc(F)cc1
not listed: [11]
inactive: all other assays above

O=C(CCCCCCC(=O)Nc1ccccc1)NO
inactive: [1] | [4]
active: [2] 8.91 µM and 7.69 µM | [3] 7.69 µM

CCOC(=O)N1CCC(=C2c3ccc(Cl)cc3CCc3cccnc32)CC1
inactive: [1] | [2] | [3] | [4]

COc1ccc2c(c1OC)CN1CCc3cc4c(cc3C1C2)OCO4 (centres undefined)
not listed: [8] | [9] | [10] | [15]
inactive: all other assays above

N[C@@H](Cc1ccc(Oc2cc(I)c(O)c(I)c2)c(I)c1)C(=O)O
not listed: [10]
inactive: all other assays above

CC(=O)Nc1cc([As](=O)(O)O)ccc1O
not listed: [5] | [11]
inactive: all other assays above

CCC(C(N)=O)N1CCCC1=O (centres undefined)
not listed: [5]
inactive: all other assays above

CC[N+]1(C)CCCC(OC(=O)C(O)(c2ccccc2)c2ccccc2)C1 (centres undefined)
not listed: [10] | [16]
inactive: all other assays above

O=[N+]([O-])c1cc([As](=O)(O)O)ccc1O
not listed: [5] | [10]
inactive: all other assays above

COC1(CS(=O)c2ccccc2)CCN(CCc2c[nH]c3ccc(F)cc23)CC1 (centres undefined)
not listed: [10] | [14]
inactive: all other assays above

O=C(NC(O)C(Cl)(Cl)Cl)NC(O)C(Cl)(Cl)Cl (centres undefined)
not listed: [10] | [14]
inactive: all other assays above

CC(C)(N)Cc1ccc(Cl)cc1
not listed: [5] | [10]
inactive: all other assays above

O=C1CC[C@@]2(O)[C@H]3Cc4ccc(O)c5c4[C@@]2(CCN3CC2CC2)[C@H]1O5
not listed: [9] | [10] | [11] | [16]
inactive: all other assays above

OCCOc1ccccc1
not listed: [5] | [10] | [11] | [16]
inactive: all other assays above

CCC(COC(=O)c1cc(OC)c(OC)c(OC)c1)(c1ccccc1)N(C)C (centres undefined)
not listed: [7] | [15] | [16]
inactive: all other assays above

N[C@@H]1C[C@H]1c1ccccc1
not listed: [10] | [11] | [13] | [16]
inactive: all other assays above

CC1OC(C)OC(C)O1 (centres undefined)
not listed: [5]
inactive: all other assays above

O=P1(NCCCl)OCCCN1CCCl (centres undefined)
not listed: [7] | [8] | [11]
inactive: all other assays above
